Experimental data as given in PubChem BioAssay AID588726 (The Scripps Research Institute Molecular Screening Center, 2011).
Out of some 360,000 compounds screened, about 8,200 (2.3%) were called active. The entries come from a sample that favours actives as a whole. Values without a mark were called inactive. Cut-off read from the data, not from the text of the source: active = inhibition above about 27%; inactive = the rest.

The compounds below were run against Fructose-bisphosphate aldolase (Mycobacterium tuberculosis (strain ATCC 25618 / H37Rv)) (UniProt P9WQA3) (assay: Mtb FBA enzyme inhibitors, primary screen, biochemical, fluorescence, strain H37Rv (AID 588726;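 note: 0% = vehicle and 100% = reference inhibitor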)). Conditions: purified M. tuberculosis FBA, fluorescence read-out, at 1 µM, active compounds read high.
Fructose-bisphosphate aldolase (Mycobacterium tuberculosis (strain ATCC 25618 / H37Rv)), sequence (P9WQA3 whole entry, looked up): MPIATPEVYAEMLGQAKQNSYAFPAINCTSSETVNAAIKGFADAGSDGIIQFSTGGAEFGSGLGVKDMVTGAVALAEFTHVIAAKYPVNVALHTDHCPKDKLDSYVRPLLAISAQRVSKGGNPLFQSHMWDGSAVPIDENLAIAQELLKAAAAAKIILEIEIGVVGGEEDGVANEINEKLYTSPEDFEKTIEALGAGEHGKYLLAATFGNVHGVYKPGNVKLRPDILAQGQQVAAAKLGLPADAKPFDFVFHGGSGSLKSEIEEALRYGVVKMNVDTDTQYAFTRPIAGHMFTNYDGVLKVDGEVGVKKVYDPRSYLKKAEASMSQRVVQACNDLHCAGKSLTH
`C=CCn1c(-c2ccc(Cl)cc2)ccc(C#N)c1=O` showed an inhibition of 1.41%. `Cc1ccc(SCC(=O)NNC(=O)c2ccc(S(C)(=O)=O)cc2)cc1` gave an inhibition of 0.63%. `O=C(Cc1ccc(Br)cc1)NCCN1CCOCC1` showed an inhibition of 1.41%. In the case of `CCOC(=O)N1CCN(CC(=O)Nc2ccc(F)cc2)CC1`, the inhibition is reported as -0.85%. Compound `CCOc1ccc(NC(=O)COc2ccc(C(=O)NC3CCCc4ccccc43)cc2OC)cc1` (stereo unspecified) has an inhibition of 3.93%. `COc1ccc(C2CC(c3ccc(Cl)cc3Cl)Nc3nc(N)nn32)cc1OC` (stereo unspecified) gave an inhibition of 0.41%. For `COC(=O)COc1cc(C)cc2oc(=O)c3c(c12)CCCC3`, the inhibition was 28.4% (active). `CC(C)(C)N1CC(c2nc3ccccc3n2Cc2ccc(F)cc2)CC1=O` (stereo unspecified) showed an inhibition of -9.37%. `CCOC(=O)N1CCN(C(=O)c2n[nH]c(=O)c3ccccc23)CC1` showed an inhibition of -0.89%. With `CNc1ccc(SC#N)cc1` the inhibition was 2.17%. `COCc1c(C(=O)OCC(=O)Nc2ccc(OC(F)F)cc2)oc2ccccc12` showed an inhibition of 1.74%. With `CSc1ccc(CN2CCC2(C)C(=O)Nc2ccc(C)c(O)c2)cc1` (stereo unspecified) the inhibition was -1.62%. `COc1ccc(C2=Nc3cc(C)ccc3OC2)cc1` gave an inhibition of 17.7%. Work on `COc1ccc(NC(=O)c2cccc3c2C(=O)N(CC2CCCO2)C3)cc1OC` (stereo unspecified) yielded an inhibition of -1.34%. `Cc1cccc(NC(=O)c2cc(S(=O)(=O)N3CCC4(CC3)OCCO4)ccc2F)c1` gave an inhibition of -0.22%. `C#Cc1cc(N2CCN(C(=O)c3ccoc3)CC2)n2nc(-c3cccc(Cl)c3)cc2n1` was tested, and the inhibition was 51.1% (active). Work on `CC(=O)N1CCN(S(=O)(=O)c2ccc(C)c([N+](=O)[O-])c2)C1C(C)C` (stereo unspecified) yielded an inhibition of -1.36%. For `COc1cccc(NC(=O)CN(C)C(=O)/C=C/c2cc(OC)ccc2OC)c1`, the inhibition was 57.2% (active). Compound `O=C(Nc1ccc(F)cc1)c1cccnc1N1CCOCC1` has an inhibition of 1.16%. `O=c1c2cc([N+](=O)[O-])ccc2nc2n1CCC2` showed an inhibition of 3.1%. In the case of `O=C(Nc1ccc(N2CCN(C(=O)c3ccccc3)CC2)c(Cl)c1)c1cccnc1`, the inhibition is reported as -4.3%. `CC(C)N(Cc1nnc(-c2ccccc2Br)o1)C(=O)c1cc(Cl)nc2ccccc12` gave an inhibition of 2.07%. Work on `CCc1cc(C(c2ccccc2OC)N2CCOCC2)c(NC(=O)c2ccccc2)s1` (stereo unspecified) yielded an inhibition of -1.6%. `COc1cccc(CCNC(=O)COc2cccc3c2OC(C)(C)C3)c1` showed an inhibition of -1.69%. Work on `O=Cc1c(N2CCN(c3cccc(Cl)c3)CC2)nc2ccccn2c1=O` yielded an inhibition of 6.06%. With `CCOC(=O)CSc1nc(C)cc2c1C(=O)OC2` the inhibition was -3.48%. Compound `O=C(NC1CCN(Cc2ccccc2)CC1)c1ccc(Oc2cc(Cl)cc(Cl)c2)o1` has an inhibition of 1.42%. `O=C(CSc1nnc(-c2ccco2)o1)NCC(=O)c1ccccc1` was tested, and the inhibition was -1.17%. `Cc1noc(C)c1CCC(=O)O` showed an inhibition of 1.72%. For `Cc1cc2cc3n(c2nn1)N=C(Cl)CC3`, the inhibition was 83.2% (active). Work on `Fc1ccc(COc2ccc(-c3nnco3)cc2)cc1` yielded an inhibition of -0.19%. For `Nc1ccccc1-c1nc2ccncc2[nH]1`, the inhibition was 83.7% (active). `COc1cc(/C=C/C(=O)O)cc(S(=O)(=O)Nc2ccccc2C(=O)NCCc2ccccc2)c1OC` showed an inhibition of 0.65%. `CSc1ncccc1C(=O)OCc1ccc(Br)cc1` was tested, and the inhibition was 2.13%. Work on `COc1ccc2c(c1)c(=Cc1ccc(N(C)C)cc1)c1cc(-c3ccccc3)[n+](C)n12` yielded an inhibition of -16.1%. With `Cn1nnnc1-c1cc(Cl)cc(Cl)c1` the inhibition was -1.41%. `O=C(Nc1ccccc1C(=O)N1CCOCC1)C1CCC(=O)N1C1CCCC1` (stereo unspecified) was tested, and the inhibition was 0.4%. `Cn1c(C(=O)NCCN2CCc3ccccc3C2)cc2c(=O)[nH]c3ccccc3c21` showed an inhibition of 5.1%. In the case of `N#CC(C#N)=CN=c1ccn(Cc2ccc(Cl)cc2Cl)cc1`, the inhibition is reported as -0.58%. For `O=C(NCc1ccco1)c1ccc([N+](=O)[O-])cc1Cl`, the inhibition was 3.22%. `COCCCNS(=O)(=O)c1cccc(S(=O)(=O)c2cccc(S(=O)(=O)NCCCOC)c2)c1` gave an inhibition of 0.27%. With `O=C(COc1ccc(Cl)cc1Cl)NCCCNC(=O)c1cnccn1` the inhibition was 4.96%. Compound `Cc1ccc(S(=O)(=O)N(CCCN(C)C)Cc2ccc3c(c2)OCO3)cc1` has an inhibition of 1.83%. For `CCOC(=O)NN1C(=O)c2ccccc2NC1c1ccccc1O` (stereo unspecified), the inhibition was 26.2%. `COc1ccc(-c2ccc(C(=O)NC(C)C)c3occc23)c(C)c1` was tested, and the inhibition was 69.8% (active). Work on `CC(C)C(C)(C#N)NC(=O)CSc1nc2scc(-c3ccccc3)c2c(=O)[nH]1` (stereo unspecified) yielded an inhibition of -1.25%. With `COc1ccccc1N1N=C(c2cccs2)CC1c1ccccc1` (stereo unspecified) the inhibition was 39.5% (active). In the case of `Cc1ccc(N2C(=O)C3N=NN(CC(=O)N4N=C(c5cccc6ccccc56)CC4c4ccccc4)C3C2=O)cc1` (stereo unspecified), the inhibition is reported as 11.4%. For `CCOC(=O)N1CCC(NC(=O)Cc2cn(C)c3ccccc23)CC1`, the inhibition was 11%. With `COc1ccc(-c2ccc(C(=O)NCCN3CCOCC3)c3occc23)c(C)c1` the inhibition was 88.1% (active). With `CC(C)(C)NS(=O)(=O)c1ccc(NC(=O)C2CCCO2)cc1` (stereo unspecified) the inhibition was 0.12%. `CC(=O)N1CCOc2ccc(S(=O)(=O)N3CCC(C(=O)Nc4ccccc4F)CC3)cc21` was tested, and the inhibition was 3.64%. `CCOC(=O)c1c(C)[nH]c(C(=O)COc2ccc3c(c2)OCO3)c1C` gave an inhibition of 6.18%. `O=C1/C(=C/c2coc3ccc(O)cc3c2=O)SC(=S)N1c1ccccc1` gave an inhibition of -0.97%. For `CCOC(=O)c1ccc(CS(=O)c2ccc(Cl)cc2)o1` (stereo unspecified), the inhibition was -0.81%. `CC(=O)Nc1ccc(-c2cn3cccnc3n2)cc1` was tested, and the inhibition was 566% [above what the read-out allows, likely interference] (active). For `CCN(C(=O)Nc1cccc2ccccc12)c1ccccc1`, the inhibition was 75.4% (active). For `O=[N+]([O-])c1ccc2oc(-c3cccc(O)c3)nc2c1`, the inhibition was 0.6%. For `CCCCNC(=O)N1CCCC(N(C)CCc2ccc(OC)c(OC)c2)C1` (stereo unspecified), the inhibition was 3%. `CCCNC(=O)N1CCC(c2ccc3c(c2)OCO3)CC1` gave an inhibition of 0.5%. With `Cc1ccc(Nc2ccccc2N)cc1` the inhibition was 8.06%. Work on `COc1cccc2cc(C(=O)N3CCN(C(=O)c4ccccc4)CC3)c(=O)oc12` yielded an inhibition of -2.27%. Compound `Cc1nonc1C1CCCN1C(=O)c1cc(COc2cccc(C(F)(F)F)c2)on1` (stereo unspecified) has an inhibition of -1.66%. With `Cc1c(NC(=O)C(C)OC(=O)c2ccccc2O)c(=O)n(-c2ccccc2)n1C` (stereo unspecified) the inhibition was -3.77%. `CCCNC(=O)NC(=O)COC(=O)CC(NC(N)=O)c1ccc(Cl)cc1` (stereo unspecified) gave an inhibition of -6.17%. With `Cc1cc(-c2ccccc2)n2nc(C)c(-c3ccccc3)c2n1` the inhibition was 4.02%. Work on `COC(=O)c1ccccc1NC(=O)CN(Cc1ccccc1)S(C)(=O)=O` yielded an inhibition of 5.21%. In the case of `N#Cc1ccc(N2Cc3ccccc3/C2=N/C(=O)Nc2ccc(Cl)cc2)cc1`, the inhibition is reported as -0.15%. `N#C[C@]1(S(=O)(=O)c2ccccc2)C[C@@H]2ON=C(c3cccc(Br)c3)[C@@H]2C1` showed an inhibition of 2.3%. Work on `CNS(=O)(=O)c1cccc(C(=O)NC2CCCc3ccccc32)c1` (stereo unspecified) yielded an inhibition of 5.34%. For `Cc1nn(C)c(Oc2ccccc2)c1CCNS(=O)(=O)c1ccc(F)cc1`, the inhibition was 28.7% (active). For `Cc1ccc(CSCC(=O)N(C)CC(=O)Nc2ccc(C)cc2)cc1`, the inhibition was -2.58%. Work on `CCOC(=O)c1cnc(COc2ccccc2Cl)[nH]c1=O` yielded an inhibition of 3.61%. `Cc1cc(C(=O)COc2ccc(Br)cc2F)c(C)n1C1CC1` was tested, and the inhibition was 0.29%. `CCN(CC)S(=O)(=O)c1ccc(N2CC(C(=O)NCc3cccnc3)CC2=O)cc1` (stereo unspecified) gave an inhibition of 1.11%. Compound `COc1ccc(-c2nc(CS(=O)CC(=O)NCc3ccccn3)c(C)o2)cc1` (stereo unspecified) has an inhibition of 4.79%. `CCCCc1nc(NCCN)c(C#N)c2c1CSC(C)(C)C2` showed an inhibition of 5.12%. `COc1ccccc1CNC(=O)COC(=O)CNS(=O)(=O)c1ccc(NC(C)=O)cc1` gave an inhibition of -1.17%. For `CCn1c(=N)c(C(=O)NCCCOC)cc2c(=O)n3cccc(C)c3nc21`, the inhibition was 661% [above what the read-out allows, likely interference] (active). Work on `COc1cc(OC)c(C(=O)OC(C)C(=O)Nc2cc(C(F)(F)F)ccc2Cl)cc1OC` (stereo unspecified) yielded an inhibition of -1.34%. With `CC(C)C(NC(=O)OCc1ccccc1)C(=O)OCC(=O)N1C(C)CCCC1C` (stereo unspecified) the inhibition was 2.57%. For `COc1ccc2c(C)c(CCC(=O)NC3CC3)c(=O)oc2c1C`, the inhibition was 162% (active). For `CC(=O)NC(Cc1ccc(F)c(F)c1)C(=O)NC1CCN(C(=O)c2ccc(C)cc2)CC1` (stereo unspecified), the inhibition was -2.53%. Compound `O=C(c1c(F)cccc1F)N1CCN(c2ncc(Br)cn2)CC1` has an inhibition of -0.3%. For `O=C(NCCCn1ccnc1)C1CCCN(S(=O)(=O)c2cc(Cl)ccc2Cl)C1` (stereo unspecified), the inhibition was -0.78%. `COc1ccc(NC(=O)CN(C)C(=O)c2cc(-c3ccc(C)o3)nc3ccccc23)cc1` was tested, and the inhibition was 71.2% (active). `Cc1nnc(NC2=NCCCCC2)o1` was tested, and the inhibition was 2.72%. `Nc1scc(-c2ccncc2)c1Cl` showed an inhibition of -1.39%. `Cc1coc2cc3oc(=O)c(CCC(=O)O)c(C)c3cc12` was tested, and the inhibition was 16.5%. With `O=[N+]([O-])c1cccc(Nc2c3ccccc3nc3ccccc23)c1` the inhibition was 122% (active). `O=C(NC(=S)Nc1ccccc1C(=O)O)c1ccc(-c2ccc(Br)cc2)o1` gave an inhibition of 10.4%.
